Measurements from PubChem BioAssay (NCATS).
Inconclusive results are not listed. Calls of active or inactive are those of the source. Calls come from the whole dose curve; as a rule, active = well fitted curve in the direction sought with a large enough effect; inconclusive = small, poorly fitted or top-dose-only effect, or another doubt; inactive = no such curve, though single readings can be large; an effect the other way counts as inactive or inconclusive.

How the values were obtained:
[1] = qHTS of pediatric cancer cell lines to identify multiple opportunities for drug repurposing: Primary screen for Saos-2 cells (AID 1347097); note: % is set by controls: 0 for no effect and ±100 for the full control effect; nearly all actives have a fitted effect of over 40% in size
Method in brief: (§1)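 Cells seeded at 500-1,000 cells/well in growth media, rested 5 hours at 37 degrees C, 5% CO2, then dosed; MIPE compounds at 11-point (from 0.78 nM) and NPC at 8-point (from 0.59 nM) final concentrations. Viability by CellTiter-Glo luminescence after 48 hours.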

[2] = qHTS of pediatric cancer cell lines to identify multiple opportunities for drug repurposing: Primary screen for SK-N-SH cells (AID 1347098);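 note: DMSO served as neutral control and bortezomib at 2.3 µM as positive control; % is set by controls: 0 for no effect and ±100 for the full control effect; nearly all actives have a fitted effect of over 65% in size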
Method in brief: (§2)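 Cells (500-1,000/well) rested 5 h, then received compounds for 48 h; metabolically active cells were measured by CellTiter-Glo luminescence. Final concentrations spanned up to 46 µM (MIPE, 11-point) or 0.59 nM-46 µM (NPC, 8-point) in primary screens, 11-point in follow-ups.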

[3] = qHTS of pediatric cancer cell lines to identify multiple opportunities for drug repurposing: Primary screen for LAN-5 cells (AID 1347100);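 note: plate controls were DMSO neutral control for no effect and bortezomib positive control for full effect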
Method in brief: (§3)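 Viability after 48 h compound treatment at 37C, 500-1,000 cells/well, read as ATP luminescence with CellTiter-Glo. Primary screens used 11-point (MIPE, 0.78 nM-46 µM) or 8-point (NPC, 0.59 nM-46 µM) final concentrations; follow-up screens used 11-point dilutions.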

[4] = qHTS of pediatric cancer cell lines to identify multiple opportunities for drug repurposing: Primary screen for BT-12 cells (AID 1347101);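 note: plate controls were DMSO for no effect and bortezomib positive control for full effect; nearly all actives have a fitted effect of over 25% in size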
Method in brief: as §2

[5] = qHTS of pediatric cancer cell lines to identify multiple opportunities for drug repurposing: Primary screen for Rh18 cells (AID 1347102); note: % is set by controls: 0 for no effect and ±100 for the full control effect; nearly all actives have a fitted effect of over 65% in size
Method in brief: as §3

[6] = qHTS of pediatric cancer cell lines to identify multiple opportunities for drug repurposing: Primary screen for OHS-50 cells (AID 1347103);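 note: plate controls were DMSO neutral control for no effect and bortezomib positive control for full effect; nearly all actives have a fitted effect of over 40% in size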
Method in brief: as §2

[7] = qHTS of pediatric cancer cell lines to identify multiple opportunities for drug repurposing: Primary screen for RD cells (AID 1347104);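 note: plate controls were DMSO for no effect and bortezomib for full effect; nearly all actives have a fitted effect of over 55% in size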
Method in brief: as §1

[8] = qHTS of pediatric cancer cell lines to identify multiple opportunities for drug repurposing: Primary screen for MG 63 (6-TG R) cells (AID 1347105); note: % is set by controls: 0 for no effect and ±100 for the full control effect; nearly all actives have a fitted effect of over 50% in size
Method in brief: as §1

[9] = qHTS of pediatric cancer cell lines to identify multiple opportunities for drug repurposing: Primary screen for NB1643 cells (AID 1347099);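 note: plate controls were DMSO neutral control for no effect and bortezomib positive control for full effect; nearly all actives have a fitted effect of over 50% in size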
Method in brief: as §1

CCCCCCCC(=O)OCC(O)CO (configuration not stated)
inactive: outcome [1] | outcome [2] | outcome [3] | outcome [4] | outcome [5] | outcome [6] | outcome [7] | outcome [8]

CC(=O)N(CC(O)CN(C(C)=O)c1c(I)c(C(=O)NCC(O)CO)c(I)c(C(=O)NCC(O)CO)c1I)c1c(I)c(C(=O)NCC(O)CO)c(I)c(C(=O)NCC(O)CO)c1I (configuration not stated)
inactive: outcome [1] | outcome [2] | outcome [3] | outcome [4] | outcome [5] | outcome [6] | outcome [7] | outcome [8]

CCN(CC)CCc1nc(-c2ccccc2)no1
inactive: outcome [1] | outcome [2] | Potency [9] | outcome [3] | outcome [4] | outcome [5] | outcome [6] | outcome [7] | outcome [8]

COc1ccccc1Oc1c(NS(=O)(=O)c2ccc(C(C)(C)C)cc2)nc(-c2ncccn2)nc1OCCO
inactive: outcome [1] | outcome [2] | Potency [9] | outcome [3] | outcome [4] | outcome [5] | outcome [6] | outcome [7] | outcome [8]

Cc1cc(NC(=O)C2=C(O)c3ccccc3S(=O)(=O)N2C)no1
inactive: outcome [2] | Potency [9] | outcome [3] | outcome [4] | outcome [5] | outcome [6] | outcome [7] | outcome [8]

C/C=C/C(=O)N(CC)c1ccccc1C
inactive: outcome [1] | outcome [2] | Potency [9] | outcome [3] | outcome [4] | outcome [5] | outcome [6] | outcome [7] | outcome [8]

COc1ccccc1OCC(O)CO (configuration not stated)
inactive: outcome [1] | outcome [2] | Potency [9] | outcome [3] | outcome [4] | outcome [5] | outcome [6] | outcome [7] | outcome [8]

O=C1C(c2[nH]c3ccccc3c2O)=Nc2ccccc21
inactive: outcome [1] | outcome [2] | Potency [9] | outcome [3] | outcome [4] | outcome [5] | outcome [6] | outcome [7] | outcome [8]

Cc1c(N(C)C)c(=O)n(-c2ccccc2)n1C
inactive: outcome [1] | outcome [2] | outcome [3] | outcome [4] | outcome [5] | outcome [6] | outcome [7] | outcome [8]

NNC(=O)CP(=O)(c1ccccc1)c1ccccc1
inactive: outcome [1] | outcome [2] | Potency [9] | outcome [3] | outcome [4] | outcome [5] | outcome [6] | outcome [7] | outcome [8]

CC(=O)Nc1ccc(OCCOCCOc2ccc(NC(C)=O)cc2)cc1
inactive: outcome [1] | outcome [2] | outcome [3] | outcome [4] | outcome [5] | outcome [6] | outcome [7] | outcome [8]

CN1C[C@@H]2C[C@H]1CN2c1cc2c(cc1F)c(=O)c(C(=O)O)cn2C1CC1
inactive: outcome [1] | outcome [2] | Potency [9] | outcome [3] | outcome [5] | outcome [6] | outcome [7] | outcome [8]

C[C@@H]1CCC[C@H](C)N1
inactive: outcome [1] | outcome [2] | Potency [9] | outcome [3] | outcome [4] | outcome [5] | outcome [6] | outcome [7] | outcome [8]

O=C(NCC(O)CO)c1c(I)c(C(=O)NCC(O)CO)c(I)c(N(CCO)C(=O)CO)c1I (configuration not stated)
inactive: outcome [2] | Potency [9] | outcome [3] | outcome [4] | outcome [5] | outcome [6] | outcome [7] | outcome [8]

O=C(CN1CCNCC1)NC1CCCCC1
inactive: outcome [1] | outcome [2] | Potency [9] | outcome [3] | outcome [4] | outcome [5] | outcome [6] | outcome [7] | outcome [8]

C[N+](C)(C)CC(O)CC(=O)[O-] (configuration not stated)
inactive: outcome [2] | Potency [9] | outcome [3] | outcome [4] | outcome [5] | outcome [6] | outcome [7] | outcome [8]

Cc1c(NC(C)C)c(=O)n(-c2ccccc2)n1C
inactive: outcome [2] | Potency [9] | outcome [3] | outcome [4] | outcome [5] | outcome [6] | outcome [7] | outcome [8]

Cc1c(NC(=O)c2cccnc2)c(=O)n(-c2ccccc2)n1C
inactive: outcome [1] | outcome [2] | Potency [9] | outcome [3] | outcome [4] | outcome [5] | outcome [6] | outcome [7] | outcome [8]

CC(CN(C)C)C(C)(O)Cc1ccc(Cl)cc1 (configuration not stated)
inactive: outcome [1] | outcome [2] | Potency [9] | outcome [3] | outcome [4] | outcome [5] | outcome [7] | outcome [8]

CC(=O)OCC(COC(C)=O)OC(C)=O
inactive: outcome [1] | outcome [2] | Potency [9] | outcome [3] | outcome [4] | outcome [5] | outcome [6] | outcome [7] | outcome [8]

CC(=O)Oc1cccc(O)c1
inactive: outcome [1] | outcome [2] | Potency [9] | outcome [3] | outcome [4] | outcome [5] | outcome [7] | outcome [8]

CCCCCCCCCCOc1cc2c(=O)c(C(=O)OCC)c[nH]c2cc1OCC
inactive: activity change, negative = cytotoxic [2] 2.61% [at 6 µM] | activity change, negative = cytotoxic [9] 5.42% [at 4.84 µM] | activity change, negative = cytotoxic [3] 22.4% [at 4.84 µM] | activity change, negative = cytotoxic [4] 6.24% [at 6.03 µM] | activity change, negative = cytotoxic [5] 5.32% [at 4.84 µM] | activity change, negative = cytotoxic [6] -4.02% [at 6.18 µM] | activity change, negative = cytotoxic [7] 5.98% [at 4.84 µM] | activity change, negative = cytotoxic [8] -13.3% [at 4.84 µM]

C[n+]1ccccc1/C=N/O
inactive: outcome [1] | outcome [2] | Potency [9] | outcome [3] | outcome [4] | outcome [5] | outcome [6] | outcome [7] | outcome [8]

CN1CCN(C(=O)C2CCCCC2)CC1
inactive: outcome [1] | outcome [2] | Potency [9] | outcome [3] | outcome [4] | outcome [5] | outcome [6] | outcome [7] | outcome [8]

C[C@]1(Cn2ccnn2)[C@H](C(=O)O)N2C(=O)C[C@H]2S1(=O)=O
inactive: outcome [1] | outcome [2] | outcome [3] | outcome [4] | outcome [5] | outcome [6] | outcome [7] | outcome [8]

Cc1onc(-c2ccccc2)c1-c1ccc(S(N)(=O)=O)cc1
inactive: outcome [1] | outcome [2] | outcome [3] | outcome [5] | outcome [7] | outcome [8]

CC(C)(C)C(=O)OCOC(=O)[C@@H]1N2C(=O)[C@@H](NC(=O)[C@H](N)c3ccccc3)[C@H]2SC1(C)C
inactive: outcome [1] | outcome [2] | Potency [9] | outcome [3] | outcome [4] | outcome [5] | outcome [6] | outcome [7] | outcome [8]
